# This is a sample that favours compounds with a hit; in the whole collection about 0.96% have one here.
# Fluorescein fluor = qHTS Assay for Spectroscopic Profiling in Fluorescein Spectral Region. Compound autofluorescence, 480/540 nm, fluorescein-equivalent; active compounds read high. max fluorescein-equivalent concentration, M. actives 0.91% (n = 59,000); in the data active means max fluorescein-equivalent concentration above about 10 nM; inconclusive means between about 1.1 nM and that limit
#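 Spectral profiling of library compounds in the fluorescein window (480 nm excitation, 540 nm emission) after 15 min at room temperature in pH 8.0 Tris (100 mM). Values are dye-equivalent concentrations.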
# Resorufin fluor = qHTS Assay for Spectroscopic Profiling in Resorufin Spectral Region | Compound fluorescence, resorufin region 547/598 nm, buffer; active compounds read high | max dye-equivalent concentration, M | actives 0.04% (n = 59,000)
#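 Tris 100 mM pH 8.0; compound added, 15 min RT; CCD imager read, ex 547 nm/em 598 nm; signal normalized to resorufin standard curve (six concentrations per plate) as dye-equivalent concentration.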
# A647 fluor = qHTS Assay for Spectroscopic Profiling in A647 Spectral Region; 59,000 tested, under 10 active; max dye-equivalent concentration, M; AID 592, 2007; Compound fluorescence, A647 channel (570/671 nm), Tris buffer;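 further: values scaled relative to a standard on each plate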
#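 Each compound's intrinsic fluorescence at 570 nm excitation and 671 nm emission is measured across its concentration series in 100 mM Tris, pH 8.0, after 15 min at room temperature, and reported relative to an A647 curve.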
# A488 autofl = qHTS Assay for Spectroscopic Profiling in A488 Spectral Region; max dye equivalency, M; compound autofluorescence, A488 spectral region, dye equivalency; Compound Type: qHTS ECL - MLSMR; actives 0.1% (n = 59,000); AID 591, 2007
#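 Compound autofluorescence was read in 100 mM Tris pH 8.0 after 15 min at room temperature, ex 480 nm/em 540 nm. Intensities were converted to A488 dye-equivalent concentration using an on-plate six-point A488 standard curve.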
# TexasRed autofl = qHTS Assay for Spectroscopic Profiling in Texas Red Spectral Region | max dye-equivalent concentration, M | actives 0.06% (n = 59,000) | Compound fluorescence, Texas Red channel, 547/618 nm; active compounds read high | AID 587, 2007; in the data active means max dye-equivalent concentration above about 10 nM; inconclusive means between about 1.1 nM and that limit
#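 Spectral interference profiling: each compound concentration's relative fluorescence, read with a 547 nm excitation and 618 nm emission filter pair, was normalized to a per-plate Texas Red standard curve.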
# Rhodamine autofl = qHTS Assay for Spectroscopic Profiling in Rhodamine Spectral Region; Rhodamine-region fluorescence, 547/598 nm, Tris buffer; active compounds read high; max dye-equivalent concentration, M; actives 0.05% (n = 59,000); AID 594, 2007; in the data active means max dye-equivalent concentration above about 11 nM; inconclusive means between about 1.1 nM and that limit
#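 Compounds in 100 mM Tris buffer, pH 8.0, were incubated 15 min at room temperature, then read at 547 nm excitation and 598 nm emission. Fluorescence was normalized against a per-plate six-point rhodamine standard curve as dye-equivalent concentration.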
# Active calls of the source: *; i = inactive; u = inconclusive; ! = not confirmed by another sample. Unless noted, how the calls were made is not given here.
SMILES,Fluorescein fluor,Resorufin fluor,A647 fluor,A488 autofl,TexasRed autofl,Rhodamine autofl
O=C(c1ccc(N2C(=O)C3CC=C(Cl)CC3C2=O)cc1)N1CCCCC1 (stereo not drawn),i,i,4.48e-08,i,i,i
CC(=O)CSCc1ccccn1,u,i,5.28e-08,i,i,i
CC[C@@H]1CN2CCc3cc(OC)c(OC)cc3[C@H]2C[C@@H]1C[C@@H]1NCCc2cc(OC)c(OC)cc21,u,i,6.45e-08,i,i,i
COc1ccc(N=c2oc3cc(O)ccc3cc2C(=O)NCC2CCCO2)cc1 (stereo not drawn),i,i,1.4e-09,i,i,i
O=C(c1ccc(Cl)cc1)C1C2C(=O)N(c3ccccc3)C(=O)C2C2CCCN21 (stereo not drawn),5.18e-08M*,i,3.77e-08,u,i,i
CC(C)(C(=O)O)c1ccc([C@@H](O)CCCN2CCC(C(O)(c3ccccc3)c3ccccc3)CC2)cc1,u,i,2.08e-08,i,u,i
CC(=O)O[C@@H]1C[C@]2(C)[C@H](C[C@@H](O)[C@H]3[C@@]4(C)CC[C@@H](O)[C@@H](C)[C@@H]4CC[C@@]32C)/C1=C(\CCC=C(C)C)C(=O)O,i,i,2.7e-09,i,i,i
COCCCNC(=O)C(C#N)c1nc2ccccc2nc1N1CCCC1 (stereo not drawn),6.6e-08M*,i,1.62e-08,u,i,i
Cc1c(CN2CCCCC2)c(O)n(CCCO)c(=O)c1C#N,1.63e-08M*,i,3.9e-09,i,u,i
O=C(c1ccco1)[C@@H]1[C@@H]2C(=O)N(c3ccc(F)cc3)C(=O)[C@@H]2C2c3ccccc3C=CN21 (stereo partly drawn),1.28e-08M*,i,5.7e-09,i,u,i
CCOC(=O)CCSc1nc(C)cc(C(F)(F)F)c1C#N,1.48e-08M*,i,1e-09,i,i,i
N#[N+]c1ccc(Nc2ccccc2)cc1,1.28e-08M*,i,1e-09,i,i,i
CC(C)(CN)CN,u,i,4.86e-08,i,i,i
CC(C)(C)OC(=O)N1CC=C2C(C#N)=C(N)C(C#N)(C#N)[C@H](c3cccnc3)[C@H]2C1,u,i,7.72e-08,i,i,i
COc1ccc(CNc2ncnc3ccc(-c4ccc(N(C)C)cc4)cc23)c(OC)c1,u,i,3.01e-08,i,i,i
Cc1cccc(-n2c(O)c(C=Nc3c(C)n(C)n(-c4ccccc4)c3=O)c3ccccc3c2=O)n1,5.7e-08M*,i,1e-09,u,i,i
Cc1ccc(-c2c3c(=O)n(C)c(=O)n(C)c3cn2N2CCOCC2)cc1,u,i,5.9e-09,i,i,i
O=C(c1ccco1)N1CCN(c2nc3ccccc3n3nnnc23)CC1,1.02e-08M*,i,4.25e-08,i,u,i
O=C(O)CCc1c2ccc(=O)c(O)c-2oc2c(O)c(O)ccc12,1.14e-08M*,i,1e-09,i,i,i
O=c1c(-c2cccs2)nc2cnc(Nc3ccccc3)nc2n1C[C@H]1CCCO1,4.25e-08M*,i,3.52e-08,u,i,i
CCCCCCOC(=O)C(C#N)c1nc2ccccc2nc1N1CCOCC1 (stereo not drawn),u,i,3.6e-09,i,i,i
CCCCn1c2nc3ccccc3nc2c2c(=O)n(CCC)cnc21,i,i,6.5e-09,i,u,i
N#CC1=C(N)SC(N)=C(C#N)C1c1ccoc1,1.75e-08M*,i,2.19e-08,i,i,i
CCOC(=O)c1sc(N)c(C#N)c1CSc1nc2ccc(OCC)cc2[nH]1,i,i,6.6e-09,i,i,i
CN[C@@H]1[C@H](O)[C@H](NC)[C@@H]2O[C@]3(O)C(=O)C[C@@H](C)O[C@H]3O[C@@H]2[C@H]1O,i,i,2.3e-08,i,i,i
SMILES,Fluorescein fluor,Resorufin fluor,A647 fluor,A488 autofl,TexasRed autofl,Rhodamine autofl
O=C1CC(/C=C/c2ccco2)=Nc2ccccc2N1,3.58e-08M*,i,2.17e-08,u,u,i
CN1CCC2(CC1)C1CN(C)CC=C1C(C#N)=C(N)C2(C#N)C#N (stereo not drawn),5.96e-08M*,i,2.1e-09,u,i,i
CC1=c2c(oc3cc(O)c(Nc4c(C)cc(O)cc4O)c(C)c23)=CC(=O)C1=Nc1c(C)cc(O)cc1O,1.47e-08M*,7.41e-08M*,9.94e-08,i,2.63e-07M*,1.17e-07M*
Cn1c2ccccc2c(=O)n2c(=O)c3ccccc3cc12,3.94e-08M*,i,3.6e-09,u,i,i
O=C(/C=C\c1ccc(O)c(O)c1)O[C@H]1C[C@@](O)(C(=O)O)C[C@H](O)[C@@H]1O,i,i,2.43e-08,i,i,i
COc1cccc(Cn2c(=O)cnc3cnc(OC)nc32)c1,i,i,3.2e-09,i,i,i
CCOC(=O)CN=C1CC(C)(C)CC2=C1Sc1ncnc(N(C)C)c1N2,3.4e-08M*,u,1e-09,u,i,u
CC(=O)[C@H]1[C@H]2[C@H](C(=O)[C@@H]3OC[C@H]2O3)[C@@H]2c3ccccc3C=CN12,u,i,1.64e-08,i,i,i
Clc1ccccc1-c1nc(Nc2ccncc2)c2ccccc2n1,u,i,3.59e-08,i,i,i
O=c1c(-c2ccccc2)n[nH]c2ccccc12,i,i,1e-09,i,i,i
CCCCn1c(CN2CCN(C)CC2)nc2ccccc21,i,i,1e-09,i,i,i
O=C(NCc1ccco1)c1cccnc1-c1nc2ccccc2s1,3.5e-08M*,i,2.2e-08,u,i,i
C=CCOn1c(=O)c(-c2cc3ccccc3o2)[n+]([O-])c2ccccc21,1.88e-08M*,i,2.18e-08,i,i,i
COCC(=O)N1CCC2(CC1)CCN(C(=O)Nc1cccc(F)c1)CC2,i,i,1.3e-09,i,i,i
Cc1ccccc1CNc1ncnc2c1ncn2[C@@H]1O[C@@H](CO)[C@H](O)[C@@H]1O,2e-08M*,i,1.2e-09,i,u,i
COc1ccc2cc3c(N)c(C(=O)NCc4ccco4)sc3nc2c1,2.36e-08M*,i,1e-09,i,i,i
CN(C)CN1CSC(=S)N(CN(C)C)C1,i,i,4.3e-09,i,i,i

# Screening results (PubChem)
